# In PMC5540273 (PLoS ONE, 2017):
# Tested on: T1, GCN2(Kin.Dom.2,S808G)
# T1 construct: gene EIF2AK4
# Settings: concentration: 1 μM, replicates: in singlicate; n = 1
# 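Also: KINOMEscan kinase panel screen.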
row,SMILES,%Inh [%]
1,O=C(Nc1ccccc1F)NC1CCN(c2ccnc(Nc3ccc(F)cc3)n2)CC1 [GSK1379800],0
2,COc1cccc(C2=C(Nc3ccc(Cl)c(C(=O)O)c3)C(=O)NC2=O)c1 [SB-390769],100
3,O=c1[nH]cc(-c2ccc(N3CCOCC3)cc2)c2sc(-c3cn[nH]c3)cc12 [GSK2276055],0
4,COc1ccc(Nc2nccc(NCCNC(=O)c3cc4ccccc4s3)n2)cc1 [GSK1379896],3
5,O=C(Nc1cccc(-c2nn3ccccc3c2-c2ccnc(Nc3cccc(C(F)(F)F)c3)n2)c1)c1c(F)cccc1F [GSK292658],10
6,COc1cccc(-c2ccc3c(NC(=O)C4CC4)n[nH]c3n2)c1 [SB-710903],1
7,Cc1cccc(Nc2nc(N[C@H]3CCNC3)ncc2C(N)=O)c1.Cl [GSK2197149],25
8,Fc1ccc(-c2ncn(C3CCNCC3)c2-c2ccnc(Oc3ccc(-c4ccccc4)cc3)n2)cc1 [SB-245391],18
9,O=C(NC1CCN(c2ccnc(Nc3ccc(F)cc3)n2)C1)c1cc2ccccc2s1 (centres unmarked) [GSK1379716],7
10,COc1cccc(C(=O)Nc2cccc(Oc3ccc4nc(NC(=O)C5CC5)cn4n3)c2)c1,22
11,Cl.NC(=O)c1cccc(Nc2nccc(Nc3ccc(Oc4c(Cl)cccc4Cl)c(Cl)c3)n2)c1 [GW659009],0
12,O=C(Nc1n[nH]c2cc(-c3ccoc3)ccc12)C1CC1 [SB-738481],0
13,Cl.c1ccc(-c2ccc3c(Nc4ccc5[nH]ccc5c4)ccnc3c2)nc1 [GW440138],0
14,COc1ccc(-c2coc3ccc(-c4nnc(SCc5ccc(OC)c(C(F)(F)F)c5)o4)cc23)cc1,0
15,COc1cc2c(cc1OCCN1CCNCC1)ncc1c3ccc(C#N)cc3[nH]c21,92.5
16,CN(c1ccc(NC(=O)Nc2cc(C(F)(F)F)ccc2F)cc1)c1ccnc(Nc2ccc(S(N)(=O)=O)cc2)n1 [GW809893],0
17,Cn1cc(-c2ccc3c(c2)CCN3C(=O)Cc2cccc(F)c2)c2c(N)ncnc21 [GSK2603358],33
18,CN(C)Cc1ccc(-c2ccc3c(Nc4ccc(Oc5ccccn5)cc4)ccnc3c2)o1 [GW567148],0
19,c1ccc(-c2n[nH]cc2Nc2ccnc3ccccc23)nc1 [GW694077],0
20,COc1ccc(CNC(=O)NC2CCN(c3ccnc(Nc4ccc(F)cc4)n3)CC2)cc1 [GSK1379788],0
21,COc1cc(Nc2nccc(-c3c(-c4cccc(NC(=O)c5c(F)cccc5F)c4)nn4ncccc34)n2)cc(OC)c1OC [GSK327238],69
22,CCCCc1nn2ncccc2c1-c1ccnc(Nc2ccc(N3CCN(C)CC3)cc2)n1 [GW684941],93
23,CC(C)c1nc(-c2cccc(NS(=O)(=O)c3c(F)cccc3F)c2F)c(-c2ccnc(Nc3ccc(N4CCOCC4)nc3)n2)s1 [GSK2008607],100
24,NCCCC(NC(=O)c1cc(Br)c(-c2ccnc3[nH]ccc23)s1)c1ccccc1.O=C(O)C(F)(F)F.O=C(O)C(F)(F)F (centres unmarked) [GSK1287544],7
25,CN(C)S(=O)(=O)c1cc(-c2ccc3nccc(-c4cccc(S(N)(=O)=O)c4)c3c2)cnc1N [GSK1669921],0

# Tested on: GRK1
# Settings: concentration: 1 μM, replicates: in singlicate; n = 1
row,SMILES,%Inh [%]
1,Nc1ncc(-c2cccnc2)c2scc(-c3ccc4c(c3)CCN4C(=O)Cc3ccccc3)c12 [GSK683281],0
2,c1ccc(Oc2ccc(Nc3ccnc4cc(-c5ccc(CNCCN6CCOCC6)o5)ccc34)cc2)nc1 [GW567145],0
3,Cl.Cl.NCC(NCc1ccc(-c2ccnc3[nH]ccc23)s1)c1ccccc1 (centres unmarked) [GSK1321565],50
4,CCn1c(-c2nonc2N)nc2c(C#CC(C)(C)O)nc(OC[C@H](N)c3ccccc3)cc21 [GSK943949],14
5,O=C(Nc1cccc(-c2nn3ncccc3c2-c2ccnc(Nc3ccccc3)n2)c1)c1c(F)cccc1F [GSK198271],0
6,CCS(=O)(=O)c1ccc(OC)c(Nc2nccc(-c3c(-c4cccc(NC(=O)c5c(F)cccc5F)c4)nn4ncccc34)n2)c1 [GSK326180],0
7,C[C@@H](Oc1cc(-n2cnc3cc(-c4ccnc(NCCS(C)(=O)=O)c4)ccc32)sc1C(N)=O)c1ccccc1Cl [GSK907232],0
8,Oc1cc(Nc2ccnc3cc(I)ccc23)ccc1F [GW552771],0
9,Nc1ncc(-c2ccc3nccc(-c4ccncc4)c3c2)cc1S(=O)(=O)N1CCOCC1 [GSK1627798],1
10,Cl.Cl.NCC(C(=O)Nc1cc(Br)c(-c2ccnc3[nH]ccc23)s1)c1ccccc1 (centres unmarked) [GSK1269851],56
11,COc1ccc(Nc2nccc(N3CCC(NC(=O)Nc4cccc(OC)c4)C3)n2)cc1 (centres unmarked) [GSK1379742],0
12,Cc1cccc(NC(=O)Nc2ccc(Oc3ncnc4ccn(C)c34)cc2)c1,4
13,O=C(Nc1ccccc1F)NC1CCN(c2ccnc(Nc3ccc(F)cc3)n2)CC1 [GSK1379800],0
14,COc1cccc(C2=C(Nc3ccc(Cl)c(C(=O)O)c3)C(=O)NC2=O)c1 [SB-390769],100
15,O=c1[nH]cc(-c2ccc(N3CCOCC3)cc2)c2sc(-c3cn[nH]c3)cc12 [GSK2276055],14
16,COc1ccc(Nc2nccc(NCCNC(=O)c3cc4ccccc4s3)n2)cc1 [GSK1379896],6
17,O=C(Nc1cccc(-c2nn3ccccc3c2-c2ccnc(Nc3cccc(C(F)(F)F)c3)n2)c1)c1c(F)cccc1F [GSK292658],3
18,COc1cccc(-c2ccc3c(NC(=O)C4CC4)n[nH]c3n2)c1 [SB-710903],5
19,Cc1cccc(Nc2nc(N[C@H]3CCNC3)ncc2C(N)=O)c1.Cl [GSK2197149],0

row,SMILES,%Inh [%]
1,Fc1ccc(-c2ncn(C3CCNCC3)c2-c2ccnc(Oc3ccc(-c4ccccc4)cc3)n2)cc1 [SB-245391],19
2,O=C(NC1CCN(c2ccnc(Nc3ccc(F)cc3)n2)C1)c1cc2ccccc2s1 (centres unmarked) [GSK1379716],3
3,COc1cccc(C(=O)Nc2cccc(Oc3ccc4nc(NC(=O)C5CC5)cn4n3)c2)c1,17
4,Cl.NC(=O)c1cccc(Nc2nccc(Nc3ccc(Oc4c(Cl)cccc4Cl)c(Cl)c3)n2)c1 [GW659009],0
5,O=C(Nc1n[nH]c2cc(-c3ccoc3)ccc12)C1CC1 [SB-738481],18
6,Cl.c1ccc(-c2ccc3c(Nc4ccc5[nH]ccc5c4)ccnc3c2)nc1 [GW440138],0
7,COc1ccc(-c2coc3ccc(-c4nnc(SCc5ccc(OC)c(C(F)(F)F)c5)o4)cc23)cc1,19
8,COc1cc2c(cc1OCCN1CCNCC1)ncc1c3ccc(C#N)cc3[nH]c21,3
9,CN(c1ccc(NC(=O)Nc2cc(C(F)(F)F)ccc2F)cc1)c1ccnc(Nc2ccc(S(N)(=O)=O)cc2)n1 [GW809893],17
10,Cn1cc(-c2ccc3c(c2)CCN3C(=O)Cc2cccc(F)c2)c2c(N)ncnc21 [GSK2603358],0
11,CN(C)Cc1ccc(-c2ccc3c(Nc4ccc(Oc5ccccn5)cc4)ccnc3c2)o1 [GW567148],0
12,c1ccc(-c2n[nH]cc2Nc2ccnc3ccccc23)nc1 [GW694077],7
13,COc1ccc(CNC(=O)NC2CCN(c3ccnc(Nc4ccc(F)cc4)n3)CC2)cc1 [GSK1379788],0
14,COc1cc(Nc2nccc(-c3c(-c4cccc(NC(=O)c5c(F)cccc5F)c4)nn4ncccc34)n2)cc(OC)c1OC [GSK327238],0
15,CCCCc1nn2ncccc2c1-c1ccnc(Nc2ccc(N3CCN(C)CC3)cc2)n1 [GW684941],0
16,CC(C)c1nc(-c2cccc(NS(=O)(=O)c3c(F)cccc3F)c2F)c(-c2ccnc(Nc3ccc(N4CCOCC4)nc3)n2)s1 [GSK2008607],100
17,NCCCC(NC(=O)c1cc(Br)c(-c2ccnc3[nH]ccc23)s1)c1ccccc1.O=C(O)C(F)(F)F.O=C(O)C(F)(F)F (centres unmarked) [GSK1287544],68
18,CN(C)S(=O)(=O)c1cc(-c2ccc3nccc(-c4cccc(S(N)(=O)=O)c4)c3c2)cnc1N [GSK1669921],5
